According to PubChem BioAssay (NCI):
The panel holds about 83,000 compounds, 20% with a hit somewhere; the sample as a whole holds those more often.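 Note: values are percent growth. 100 is the growth of untreated cells, values between 100 and 0 indicate rising inhibition; between -100 and 0 indicates cell death.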 The source made the active and inactive calls. Rule for the calls: active = growth percent below 10; inactive = the rest.

Key:
Test in all cases: NCI-60 one-dose screen, 48 h (100 = growth as untreated, 0 = no growth, -100 = all killed)
Settings in all cases: 10 µM
SK-MEL-2 melanoma = tested on: SK-MEL-2 melanoma
EKVX NSCLC = tested on: EKVX NSCLC
SN12C renal = tested on: SN12C renal
UO-31 renal = tested on: UO-31 renal
TK-10 renal = tested on: TK-10 renal
ACHN renal = tested on: ACHN renal
CAKI-1 renal = tested on: CAKI-1 renal
A498 renal = tested on: A498 renal
CCRF-CEM leukemia = tested on: CCRF-CEM leukemia

Measured: growth

Cc1ccc(NC(=O)c2ccc(-n3c(=O)[nH]c4ccccc4c3=O)cc2)cc1
inactive: SK-MEL-2 melanoma 97.8% | EKVX NSCLC 84.8% | SN12C renal 69.4% | TK-10 renal 96.3% | ACHN renal 68.3% | CAKI-1 renal 88.4% | A498 renal 107%
active: UO-31 renal -16.8%

Cc1cc2c(c(O)c1Br)-c1ncoc1C(=O)[C@]1(C)CC[C@H](C(C)C)[C@H]21
active: SK-MEL-2 melanoma 4.52%
inactive: EKVX NSCLC 46.7% | SN12C renal 54.5% | UO-31 renal 50.3% | TK-10 renal 68.8% | ACHN renal 52.2% | CAKI-1 renal 55.4% | A498 renal 104% | CCRF-CEM leukemia 14.2%

O=c1[nH][nH]c(Nc2ccccc2)c1N=Nc1ccc(F)cc1
inactive: SK-MEL-2 melanoma 94.1% | EKVX NSCLC 72.1% | SN12C renal 79.6% | UO-31 renal 66.2% | TK-10 renal 94.5% | ACHN renal 86.2% | CAKI-1 renal 59.3% | A498 renal 110% | CCRF-CEM leukemia 93.9%

CCCCCc1ccc(S(=O)(=O)Nc2cc(-c3csc(N(C)C(C)=O)n3)ccc2N2CCN(C)CC2)cc1
inactive: SK-MEL-2 melanoma 24.2% | EKVX NSCLC 65.4% | SN12C renal 14.1% | UO-31 renal 33.1% | TK-10 renal 47.3% | ACHN renal 13.7% | CAKI-1 renal 38.9% | A498 renal 104%

O=C(Nc1ccccc1)Nc1nc2ccccc2s1
inactive: SK-MEL-2 melanoma 92.9% | EKVX NSCLC 64.1% | SN12C renal 88.9% | UO-31 renal 57.5% | TK-10 renal 95.4% | ACHN renal 82.2% | CAKI-1 renal 76.7% | A498 renal 129% | CCRF-CEM leukemia 67.5%

COc1ccc(-c2nc(S(=O)(=O)c3ccc(C)cc3)c(S(=O)(=O)CC(=O)N(C)Cc3ccccc3)o2)cc1
active: ACHN renal 6.56% | CCRF-CEM leukemia -35.9%
inactive: SK-MEL-2 melanoma 51.1% | EKVX NSCLC 84.6% | SN12C renal 47.4% | UO-31 renal 34.8% | TK-10 renal 56% | CAKI-1 renal 42.9% | A498 renal 132%

Cc1ccc(-c2nc3ccc(C(=O)N=Nc4c(O)[nH]c5ccc(Cl)cc45)cc3[nH]2)cc1
inactive: SK-MEL-2 melanoma 57.3% | EKVX NSCLC 37.9% | SN12C renal 23% | UO-31 renal 72.4% | TK-10 renal 65.6% | ACHN renal 55.1% | CAKI-1 renal 58% | A498 renal 119%
active: CCRF-CEM leukemia -31.7%

COc1ccc(C(C)=C(c2ccc(OCCCN(C)C)cc2)c2ccc(OCCCN(C)C)cc2)cc1
active: SK-MEL-2 melanoma -92.8% | EKVX NSCLC -85.1% | SN12C renal -94.2% | UO-31 renal -99.4% | TK-10 renal -97.7% | ACHN renal -100% | CAKI-1 renal -100% | A498 renal -85.2% | CCRF-CEM leukemia -81.2%

CNC(=O)c1cc(-c2ccc(NC(=O)Nc3ccc(C)cc3)cc2)nc2cccnc12
inactive: SK-MEL-2 melanoma 103% | EKVX NSCLC 99.4% | SN12C renal 101% | UO-31 renal 63.9% | TK-10 renal 108% | ACHN renal 92.3% | CAKI-1 renal 92.8% | A498 renal 95.4%

CN1CCN(c2ccc(Nc3nc(N4CCN(S(=O)(=O)c5ccc(Cl)cc5)CC4)c4sccc4n3)cc2)CC1
inactive: SK-MEL-2 melanoma 79.4% | EKVX NSCLC 62.1% | SN12C renal 91.9% | UO-31 renal 64.2% | TK-10 renal 85.9% | A498 renal 125%
active: ACHN renal -64.4% | CAKI-1 renal 7.7% | CCRF-CEM leukemia 1.87%

O=C(c1ccc(-n2c(=O)[nH]c3ccccc3c2=O)cc1)N1CCOCC1
inactive: SK-MEL-2 melanoma 102% | EKVX NSCLC 101% | SN12C renal 89.8% | UO-31 renal 82.5% | TK-10 renal 97.2% | ACHN renal 103% | CAKI-1 renal 89% | A498 renal 116% | CCRF-CEM leukemia 108%

O=C1CCC(N2Cc3c(C#CCCCNC(=O)c4ccc(NC(=O)[C@@H]5NC6(CCCCC6)[C@@]6(C(=O)Nc7cc(Cl)ccc76)[C@H]5c5cccc(Cl)c5F)cc4)cccc3C2=O)C(=O)N1 (stereo not given in full)
inactive: SK-MEL-2 melanoma 76.4% | EKVX NSCLC 51.6% | SN12C renal 74.3% | UO-31 renal 30.3% | TK-10 renal 79.8% | ACHN renal 26.2% | CAKI-1 renal 36.1% | A498 renal 94.9% | CCRF-CEM leukemia 47.9%

C=C(C)[C@@H]1CC[C@]2(C)[C@H](CC=C3[C@@H]4CC(C)(C)CC[C@]4(C(=O)N4CCOCC4)CC[C@]32C)[C@@]1(C)CCCN
active: SK-MEL-2 melanoma -92.1% | EKVX NSCLC -84.1% | SN12C renal -89.1% | UO-31 renal -100% | TK-10 renal -95.7% | ACHN renal -100% | CAKI-1 renal -96.3% | A498 renal -89.5% | CCRF-CEM leukemia -57.2%

CN1CCN(c2ccc(Nc3nc(NCCCNC(=O)C4CCCCC4)c4sccc4n3)cc2)CC1
inactive: SK-MEL-2 melanoma 102% | EKVX NSCLC 67.3% | SN12C renal 70.6% | UO-31 renal 62.4% | TK-10 renal 99.4% | ACHN renal 36.2% | CAKI-1 renal 57.2% | A498 renal 144% | CCRF-CEM leukemia 18%

CC(=O)c1ccc(NC(=O)NCn2c(=O)[nH]c3ccccc3c2=O)cc1
inactive: SK-MEL-2 melanoma 106% | EKVX NSCLC 92.5% | SN12C renal 94.2% | UO-31 renal 73.7% | TK-10 renal 105% | ACHN renal 99.2% | CAKI-1 renal 91.2% | A498 renal 98.1% | CCRF-CEM leukemia 91.6%

CCN(CC)CCOc1ccc(C(=C(C)c2ccccc2)c2ccc(OCCN(CC)CC)cc2)cc1
inactive: EKVX NSCLC 35.3% | SN12C renal 56.9% | A498 renal 78.5%
active: SK-MEL-2 melanoma -75.8% | UO-31 renal -41.6% | TK-10 renal -9.31% | ACHN renal -13.3% | CAKI-1 renal 8.81% | CCRF-CEM leukemia -27.2%

CCOC(=O)C1=C(N)N(c2ccc(Cl)cc2)C2=C(C(=O)CC(C)(C)C2)C1c1ccc(N2CCOCC2)cc1 (stereo not given)
inactive: SK-MEL-2 melanoma 96.2% | EKVX NSCLC 74.6% | SN12C renal 97.7% | UO-31 renal 85.3% | TK-10 renal 98% | ACHN renal 112% | CAKI-1 renal 86.7% | A498 renal 119% | CCRF-CEM leukemia 100%

C#Cc1ccc(S(=O)(=O)Nc2cccc(-c3csc(NC(C)=O)n3)c2)cc1
active: UO-31 renal -81.1%
inactive: SK-MEL-2 melanoma 81.5% | EKVX NSCLC 57.9% | SN12C renal 79% | TK-10 renal 81.7% | ACHN renal 82.6% | CAKI-1 renal 65.3% | A498 renal 96% | CCRF-CEM leukemia 49.5%

CCCS(=O)(=O)c1oc(-c2ccc(F)cc2)nc1S(=O)(=O)c1ccc(F)cc1
active: SN12C renal -85.4% | UO-31 renal -100% | TK-10 renal -97.2% | ACHN renal -100% | CAKI-1 renal -92.2% | CCRF-CEM leukemia -51.3%
inactive: SK-MEL-2 melanoma 36.7% | EKVX NSCLC 82.8% | A498 renal 113%

CC(=C(c1ccc(OCCN2CCCCC2)cc1)c1ccc(OCCN2CCCCC2)cc1)c1ccccc1
inactive: SK-MEL-2 melanoma 20.2% | EKVX NSCLC 73.6% | SN12C renal 68.6% | TK-10 renal 70.4% | ACHN renal 12.7% | CAKI-1 renal 33.7% | A498 renal 136%
active: UO-31 renal 2.17% | CCRF-CEM leukemia -19.2%

NC(=Nc1ccc(OCCCCCCCCn2ccnn2)cc1)c1ccccc1
inactive: SK-MEL-2 melanoma 14.8% | EKVX NSCLC 42.7% | SN12C renal 32.3% | UO-31 renal 40.7% | TK-10 renal 70.9% | ACHN renal 34.4% | CAKI-1 renal 37.9% | A498 renal 98.1% | CCRF-CEM leukemia 15.6%

CC(=C(c1ccc(OCCCN(C)C)cc1)c1ccc(OCCCN(C)C)cc1)c1ccccc1
active: SK-MEL-2 melanoma -86.5% | EKVX NSCLC -96.1% | SN12C renal -96.8% | UO-31 renal -99.9% | TK-10 renal -92% | ACHN renal -99.2% | CAKI-1 renal -100% | A498 renal -86.4% | CCRF-CEM leukemia -65.9%

Cc1ccc(-c2nc3ccc(C(=O)N=Nc4c(O)[nH]c5ccc([N+](=O)[O-])cc45)cc3[nH]2)cc1
inactive: SK-MEL-2 melanoma 101% | EKVX NSCLC 101% | SN12C renal 48.8% | UO-31 renal 81.7% | TK-10 renal 107% | ACHN renal 97% | CAKI-1 renal 95.9% | A498 renal 116% | CCRF-CEM leukemia 61.2%

CC1(C)CC[C@]2(C(=O)NCCCNCCCCNCCCN)CC[C@]3(C)C(=CC[C@@H]4[C@@]5(C)Cc6c([nH]c7ccccc67)C(C)(C)[C@@H]5CC[C@]43C)[C@H]2C1
inactive: SK-MEL-2 melanoma 101% | EKVX NSCLC 90.7% | SN12C renal 91.4% | UO-31 renal 71% | TK-10 renal 96.9% | ACHN renal 93.9% | CAKI-1 renal 78% | A498 renal 147% | CCRF-CEM leukemia 64.4%

COC1CC(Cn2cc(COc3ccc4ccc(=O)oc4c3)nn2)C(OCc2ccccc2)C(OCc2ccccc2)C1OCc1ccccc1 (stereo not given)
inactive: SK-MEL-2 melanoma 114% | EKVX NSCLC 90.7% | SN12C renal 106% | UO-31 renal 71.7% | TK-10 renal 110% | ACHN renal 105% | CAKI-1 renal 84% | A498 renal 116% | CCRF-CEM leukemia 87%

CC1(C)CC[C@]2(C(=O)O)CC[C@]3(C)C(=CC[C@@H]4[C@@]5(C)C/C(=C/c6ccncc6)[C@H](O)C(C)(C)[C@@H]5CC[C@]43C)[C@@H]2C1
inactive: SK-MEL-2 melanoma 55.4% | EKVX NSCLC 30.1% | SN12C renal 55% | UO-31 renal 32.9% | TK-10 renal 46.9% | ACHN renal 25.7% | CAKI-1 renal 35.6% | A498 renal 65% | CCRF-CEM leukemia 21%

CN1CCN(c2ccc(Nc3nc(NCCNC(=O)c4ccc(C(F)(F)F)cc4)c4sccc4n3)cc2)CC1
active: SK-MEL-2 melanoma -41.9% | UO-31 renal 4.76% | CCRF-CEM leukemia -31.1%
inactive: EKVX NSCLC 59.7% | SN12C renal 73.6% | TK-10 renal 12% | ACHN renal 10.7% | CAKI-1 renal 22.5% | A498 renal 69%
